# Results from PubChem BioAssay.
# Where “and” joins values, the source holds several entries; their conditions need not be identical. Equal values may be shown once. Results filed as inconclusive are left out. Some structures have more than one record in an assay (separate samples or runs), and their calls can disagree. Calls of active or inactive are those of the source. Rule as the data show it, unless noted: active = inhibition above about 80%; inactive = the rest.
# Tests used:
# [1] = viability loss in pontine glioma line – cell-based, SU-DIPG-XVII, MIPE5.0, CellTiter-Glo, qHTS, dose response (AID 1347060; cut-off not given, nearly all actives have AC50 up to about 26 µM;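 also: cells exposed to compound for 48 hours before viability readout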); conditions: CellTiter-Glo ATP luminescence
# [2] = viability loss in pontine glioma line – cell-based, JHH-DIPG-1, MIPE4.0, CellTiter-Glo, qHTS, dose response (AID 1347062; cut-off not given, nearly all actives have AC50 up to about 27 µM;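 also: cells exposed to compound for two days before readout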); conditions: JHH-DIPG-1 viability, CellTiter-Glo ATP luminescence
# [3] = viability loss in pontine glioma line – cell-based, SU-DIPG-IV, MIPE4.0, CellTiter-Glo, qHTS, dose response (AID 1347063; cut-off not given, nearly all actives have AC50 up to about 30 µM;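 also: compound exposure lasted 48 hours before the viability readout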); conditions: CellTiter-Glo ATP luminescence
# [4] = viability loss in pontine glioma line – cell-based, SU-DIPG-XIII, MIPE5.0, CellTiter-Glo, qHTS, dose response (AID 1347064; cut-off not given, nearly all actives have AC50 up to about 23 µM;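 also: cells exposed to compound for 48 hours before the viability read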); conditions: CellTiter-Glo ATP luminescence
# [5] = viability loss in pontine glioma line – cell-based, SU-DIPG-XXV, MIPE5.0, CellTiter-Glo, qHTS, dose response (AID 1347065; cut-off not given, nearly all actives have AC50 up to about 26 µM;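 also: cells exposed to compound for 48 hours before ATP readout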); conditions: CellTiter-Glo ATP luminescence
# [6] = JHH-DIPG-1 glioma cell viability, MIPE5.0 library, CellTiter-Glo luminescence, qHTS (AID 1347067; cut-off not given, nearly all actives have AC50 up to about 26 µM;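 also: cells exposed to compound for 48 hours before readout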); conditions: JHH-DIPG-1 glioma viability, CellTiter-Glo ATP luminescence
# [7] = compounds altering HSF1 focus formation in cells – imaging, Selleck Cancer Library (AID 1347162; in the data active = plate-normalised HSF1 focus index below about 0.46); conditions: human cells, HSF1 nuclear foci imaging, at 10 µM; SSMD: measured here: HSF1 foci SSMD mean; cell count: measured here: cell number; plate-normalised HSF1 focus index: stronger effect = lower value
# [8] = growth inhibition, single agent or in combination, cell-based, chromothripsis tumors, cisplatin or BGB combos (AID 1671449); conditions: LFS_MB_P medulloblastoma cells;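 also: cells exposed for 96 hours; 0% = vehicle DMSO and 100% = killing by high DMSO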
# [9] = growth inhibition, single agent and combos, cell-based, chromothripsis tumors, cisplatin or BGB combos (AID 1671450); conditions: HDN33 neuroblastoma cells, stronger effect = higher value;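 also: cells exposed to compound for four days; 0% = vehicle DMSO and 100% = cell killing by high DMSO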
# [10] = growth inhibition, single agents and combos, ICB984, cell-based, cisplatin or BGB combos, synergistic combos for chromothripsis tumors (AID 1671451; call rule not given here;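 also: cells exposed for 96 hours before readout; 0% = vehicle DMSO and 100% = killing by high DMSO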); conditions: ICB984 medulloblastoma cells, drug combinations, stronger effect = higher value
# [11] = growth inhibition, single agents and combos, HTB85, cell-based, BGB or cisplatin IC20 combos, synergistic combos for chromothripsis tumors (AID 1671453); conditions: HTB85 osteosarcoma cells, drug combinations, stronger effect = higher value;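 also: cells exposed for 96 hours before readout; 0% = vehicle DMSO and 100% = high DMSO killing control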
# [12] = growth inhibition, MDA-MB-436, cell-based, BGB or cisplatin combos, synergistic combos for chromothripsis tumors (AID 1671458; call rule not given here;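 also: cells exposed for 96 hours; 0% = vehicle DMSO and 100% = killing by high DMSO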); conditions: MDA-MB-436 breast carcinoma growth inhibition, drug combinations, stronger effect = higher value
# [13] = BT084 cell growth, single and combined drugs, ICGC_MB145, cisplatin and BGB IC40 combos (AID 1671461); conditions: BT084 medulloblastoma cells, drug combinations, stronger effect = higher value;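 also: cells exposed to drugs for 96 hours; 0% = vehicle DMSO and 100% = high DMSO full killing control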
structure (smiles),measurement,setting,value
Cc1[nH]c2ccccc2c1CCNCc1ccc(/C=C/C(=O)NO)cc1,AC50,[1],1180 nM (active)
same,AC50,[2],132 nM (active)
same,AC50,[3],332 nM (active)
same,AC50,[4],166 nM (active)
same,AC50,[5],148 nM (active)
same,AC50,[6],166 nM (active)
same,SSMD,[7],-3.12
same,cell count,[7],7220
same,plate-normalised HSF1 focus index,[7],0.803 (inactive)
same,inhibition,"[8]; at 0.5 µM, stronger effect = higher value",42% (inactive) and 87.2% (active)
same,inhibition,"[8]; measured here: combination with BGB IC20, at 0.005 µM",-5.26% and -19.1%
same,inhibition,"[8]; measured here: combination with BGB IC40, at 0.005 µM",-17.3% and -29%
same,inhibition,"[8]; measured here: combination with BGB IC40, at 0.05 µM",-6.97% and -48.6%
same,inhibition,"[8]; measured here: combination with cisplatin, at 0.5 µM, stronger effect = higher value",84.3% and 119%
same,inhibition,"[8]; measured here: combination with cisplatin, at 5 µM, stronger effect = higher value",120% and 116%
same,inhibition,"[9]; BGB combo, at 5 µM",99.9% and 99.7%
same,inhibition,[9]; at 0.5 µM,99.7% (active) and 60.8% (inactive)
same,inhibition,"[9]; cisplatin combo, at 5 µM",99.9% and 100%
same,inhibition,"[9]; measured here: with BGB IC20 combination, at 0.5 µM",99.5% and 57.1%
same,inhibition,"[9]; measured here: with cisplatin IC20 combination, at 0.5 µM",99.8% and 58.2%
same,inhibition,"[9]; single agent, at 5 µM",99.9%
same,inhibition,"[10]; BGB IC20 combo, at 0.005 µM",86.9% and 15.5%
same,inhibition,"[10]; BGB IC40 combo, at 0.005 µM",98.3% and 28.4%
same,inhibition,"[10]; BGB IC40 combo, at 0.05 µM",99.9% and 97.7%
same,inhibition,[10]; at 0.5 µM,-9.68% (inactive) and -7.76% (inactive)
same,inhibition,"[10]; cisplatin combo, at 0.05 µM",99.9% and 97.7%
same,inhibition,"[10]; cisplatin combo, at 0.5 µM",-13.7% and 4.07%
same,inhibition,"[10]; cisplatin combo, at 5 µM",25.1% and -22.1%
same,inhibition,"[10]; measured here: 5 uM single agent, at 5 µM",26.1% and 8.36%
same,inhibition,[11]; at 0.5 µM,99.9% (active) and 73.4% (inactive)
same,inhibition,"[11]; measured here: with BGB IC20, at 0.5 µM",100% and 62.5%
same,inhibition,"[11]; measured here: with BGB IC20, at 5 µM",99.9% and 99.8%
same,inhibition,"[11]; measured here: with cisplatin IC20, at 0.5 µM",100% and 90.3%
same,inhibition,"[11]; measured here: with cisplatin IC20, at 5 µM",100%
same,inhibition,"[11]; single agent, at 5 µM",99.9% and 100%
same,inhibition,[12]; at 0.5 µM,68.6% (inactive) and 35.2% (inactive)
same,inhibition,"[12]; measured here: BGB combination, at 0.5 µM",60.4% and 26.7%
same,inhibition,"[12]; measured here: BGB combination, at 5 µM",70.3% and 56.2%
same,inhibition,"[12]; measured here: cisplatin combination, at 0.5 µM",66.3% and 33.8%
same,inhibition,"[12]; measured here: cisplatin combination, at 5 µM",80.8% and 74.3%
same,inhibition,[13]; at 0.5 µM,90.4% (active) and 65.9% (inactive)
same,inhibition,"[13]; cisplatin combination, at 0.5 µM",101% and 78.2%
same,inhibition,"[13]; cisplatin combination, at 5 µM",102% and 105%
same,inhibition,"[13]; measured here: BGB IC40 combination 0.05 uM, at 0.05 µM",52.7% and 3.36%
same,inhibition,"[13]; single agent, at 5 µM",109% and 106%
